Reference: PubChem BioAssay AID1159580 (chemical genetic matrix, 2015)
Screen size: about 5,500 compounds; about 2,000 (36%) were called active. Inconclusive results (about 18%) are left out. No stated cut-off is given here; in the data, active means normalized growth mostly below about 0.91 (no sharp cut-off); inconclusive means no clear call, values can overlap the other calls; inactive means mostly above about 0.92. The list shows a part of the results.

Assay: chemical genetic growth profiling, strain panel (AID 1159580);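 further: tested at 20 µM; growth read once vehicle control cultures reached saturation at 30 °C; 1 = growth at the plate median or of vehicle wells; lower values mean less growth of the strain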
Settings: S. cerevisiae deletion strains, growth OD

Measured: normalized growth

CC(=O)N[C@@H](CC(=O)O)C(=O)O
inactive: locus YAL013W, strain DEP1, active compounds read low 1.01 | locus YAL021C, strain ccr4, active compounds read low 0.998 | locus YAL026C, strain drs2, active compounds read low 1.01 | locus YAL030W, strain snc1, active compounds read low 0.997 | locus YBL061C, strain skt5, active compounds read low 1.01 | locus YBR009C, strain hhf1, active compounds read low 1.01 | locus YBR021W, strain FUR4, active compounds read low 1.02 | locus YBR023C, strain chs3, active compounds read low 1 | locus YBR171W, strain sec66, active compounds read low 1 | locus YBR229C, strain ROT2, active compounds read low 1.01 | locus YBR231C, strain swc5, active compounds read low 0.982 | locus YBR279W, strain paf1, active compounds read low 1 | locus YCL011C, strain gbp2, active compounds read low 1.01 | locus YCL016C, strain dcc1, active compounds read low 1 | locus YCL029C, strain bik1, active compounds read low 1.03 | locus YCL069W, strain vba3, active compounds read low 1.01 | locus YCR088W, strain abp1, active compounds read low 1 | locus YDL005C, strain med2, active compounds read low 0.997 | locus YDL035C, strain GPR1, active compounds read low 1 | locus YDL040C, strain nat1, active compounds read low 1.01 | locus YDL074C, strain BRE1, active compounds read low 1.01 | locus YDL101C, strain DUN1, active compounds read low 1.01 | locus YDL134C, strain PPH21, active compounds read low 1.01 | locus YDL185W, strain tfp1, active compounds read low 1.02 | locus YDL192W, strain arf1, active compounds read low 1.02 | locus YDR001C, strain nth1, active compounds read low 1.01 | locus YDR069C, strain doa4, active compounds read low 1.03 | locus YDR101C, strain arx1, active compounds read low 1.02 | locus YDR137W, strain rgp1, active compounds read low 0.997 | locus YDR150W, strain NUM1, active compounds read low 1.01 | locus YDR159W, strain sac3, active compounds read low 0.969 | locus YDR162C, strain NBP2, active compounds read low 1.01 | locus YDR195W, strain ref2 0.972 | locus YDR297W, strain sur2, active compounds read low 1.02 | locus YDR318W, strain mcm21, active compounds read low 1.01 | locus YDR334W, strain swr1, active compounds read low 1.01 | locus YDR335W, strain msn5, active compounds read low 1.01 | locus YDR388W, active compounds read low 1.01 | locus YDR392W, strain spt3, active compounds read low 0.932 | locus YDR502C, strain sam2, active compounds read low 1.02 | locus YEL003W, strain gim4, active compounds read low 1.01 | locus YEL037C, strain rad23, active compounds read low 1.01 | locus YEL061C, strain CIN8 (second series), active compounds read low 1.01 | locus YEL061C, strain CIN8, active compounds read low 1.01 | locus YER015W, strain faa2, active compounds read low 1.01 | locus YER016W, strain bim1, active compounds read low 1 | locus YER110C, active compounds read low 1.02 | locus YER111C, strain swi4, active compounds read low 1.01 | locus YER155C, strain BEM2 (second series), active compounds read low 0.999 | locus YER155C, strain BEM2, active compounds read low 1.01 | locus YER167W, strain BCK2, active compounds read low 1.01 | locus YFR010W, strain ubp6, active compounds read low 1 | locus YGL078C, strain dbp3, active compounds read low 1.01 | locus YGL086W, strain mad1, active compounds read low 1.01 | locus YGL167C, strain pmr1, active compounds read low 1 | locus YGL173C, strain kem1, active compounds read low 1.02 | locus YGL227W, strain vid30, active compounds read low 1.01 | locus YGL240W, strain doc1, active compounds read low 0.984 | locus YGL248W, strain PDE1, active compounds read low 1 | locus YGL253W, strain hxk2, active compounds read low 1.01 | locus YGR078C, strain PAC10, active compounds read low 1.01 | locus YGR135W, strain pre9, active compounds read low 1.01 | locus YGR229C, strain SMI1, active compounds read low 1.01 | locus YGR252W, strain gcn5, active compounds read low 0.959 | locus YHR013C, strain ard1, active compounds read low 1.01 | locus YHR027C, strain rpn1, active compounds read low 0.993 | locus YHR030C, strain SLT2, active compounds read low 1.01 | locus YHR079C, strain IRE1 (second series), active compounds read low 1.01 | locus YHR094C, strain hxt1, active compounds read low 1.01 | locus YHR129C, strain ARP1, active compounds read low 0.997 | locus YHR142W, strain chs7, active compounds read low 1.01 | locus YHR200W, strain rpn10, active compounds read low 1.02 | locus YIL066C, strain RNR3, active compounds read low 1.02 | locus YIL073C, strain SPO22, active compounds read low 1.02 | locus YIL125W, strain kgd1, active compounds read low 1.01 | locus YIR030C, strain dcg1, active compounds read low 1.03 | locus YJL092W, strain hpr5, active compounds read low 1.01 | locus YJL095W, strain BCK1 (second series), active compounds read low 0.999 | locus YJL095W, strain BCK1, active compounds read low 1.02 | locus YJL115W, strain asf1, active compounds read low 1 | locus YJL129C, strain trk1, active compounds read low 1 | locus YJL134W, strain LCB3, active compounds read low 1.01 | locus YJL154C, strain vps35, active compounds read low 1.01 | locus YJL164C, strain tpk1, active compounds read low 1 | locus YJL166W, strain qcr8, active compounds read low 1.01 | locus YJL168C, strain set2, active compounds read low 1.01 | locus YJL187C, strain SWE1 (second series), active compounds read low 1.01 | locus YJL187C, strain SWE1, active compounds read low 1.03
